# Bioassay records (PubChem BioAssay)
# Sampled rows, rich in hits. Any-hit rate of the full collection: about 5.7%.
# JMJD2E inh – blocks human JMJD2E demethylase activity; Potency, µM (titrated, usually from 57.1 µM), for inactives: at the highest dose activity change, negative = inhibition, actives largely listed as inhibitors; 1.6% of 230,000 active; JMJD2E catalytic domain, FDH-coupled NADH fluorescence (FDH is formaldehyde dehydrogenase); AID 2147; B2RXH2; active = well fitted inhibition curve with a large enough effect, not every such curve was filed as active; inconclusive = small, poorly fitted or top-dose-only effect, or another doubt; inactive = no such curve, though single readings can be large or run the other way;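 also: potency is read from the fitted curve at half-maximal effect; 0% = wells with enzyme and -100% = buffer wells without enzyme; nearly all actives have a fitted effect of over 50% in size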
# Target sequence (B2RXH2 1-337 limits assumed): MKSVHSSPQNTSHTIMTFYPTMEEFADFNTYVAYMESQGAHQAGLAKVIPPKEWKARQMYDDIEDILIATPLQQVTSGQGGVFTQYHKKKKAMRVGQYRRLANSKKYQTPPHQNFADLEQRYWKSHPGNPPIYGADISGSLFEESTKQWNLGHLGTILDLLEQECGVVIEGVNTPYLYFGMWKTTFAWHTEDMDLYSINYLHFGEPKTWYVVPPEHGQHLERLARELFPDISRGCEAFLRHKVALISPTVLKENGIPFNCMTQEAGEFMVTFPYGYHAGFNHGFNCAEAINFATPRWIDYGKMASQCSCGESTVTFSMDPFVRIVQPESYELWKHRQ
# JMJD2A Tudor inh – JMJD2A Tudor domain (human) inhibition. AlphaScreen JMJD2A-Tudor / H3K4me3 peptide binding. 4.4% of 390,000 active. Potency, µM (highest dose often 114 µM), for inactives: at the top dose activity change, negative = inhibition, most hits filed as inhibitors; also: potency is read from the fitted curve at half-maximal effect; % is scaled to controls: 0 for no effect and ±100 for the full control effect; nearly all actives have a fitted effect of over 50% in size
# PI5P4Ka inh – blocks human PI5P4K alpha kinase activity. P48426. PI5P4Kalpha enzyme, ADP-Glo luminescence, 60 min; hits give low values. max response, %. 1.2% of 330,000 active. AID 652105; active = max response of -50% or lower; inconclusive = between -30% and -50%; inactive = -30% or higher; also: value at the top dose of about 77 µM; % is scaled to controls: 0 for no effect and ±100 for the full control effect
#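 Reactions run in 0.038 M HEPES pH 7.4, 0.28 mM EGTA, 0.1% CHAPS and 5% DMSO, with PI5P4Kalpha, substrate, compound and 5 microM ATP final, one hour at room temperature. Readout is ADP-Glo luminescence.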
# BAZ2B block – BAZ2B (human) inhibition. Q9UIF8. AlphaScreen BAZ2B-H3K14Ac peptide displacement. Potency, µM (titrated, usually from 114 µM), inactives show at the top dose activity change, negative = inhibition, usual class: inhibitors. 4.4% of 360,000 active. AID 504333; also: potency is read from the fitted curve at half-maximal effect; % is scaled to controls: 0 for no effect and ±100 for the full control effect; nearly all actives have a fitted effect of over 60% in size
#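 In this displacement format the biotinylated H3(5-23) peptide acetylated at Lys14 serves as ligand at 50 nM, with BAZ2B at 50 nM in PBS pH 7.4 containing 0.01% Tween-20. Donor and acceptor beads are 10 ug/mL final.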
# HP1b chromo inh – blocks HP1-beta chromodomain binding to methylated histone tails. P83916. AlphaScreen HP1-beta / biotin-H3K9me3 peptide binding. Potency, µM (doses to about 114 µM), for inactives: at the highest dose activity change, negative = inhibition, most hits filed as inhibitors. 0.56% of 390,000 active; also: potency is read from the fitted curve at half-maximal effect; nearly all actives have a fitted effect of over 70% in size
# Target sequence (P83916 whole entry, looked up): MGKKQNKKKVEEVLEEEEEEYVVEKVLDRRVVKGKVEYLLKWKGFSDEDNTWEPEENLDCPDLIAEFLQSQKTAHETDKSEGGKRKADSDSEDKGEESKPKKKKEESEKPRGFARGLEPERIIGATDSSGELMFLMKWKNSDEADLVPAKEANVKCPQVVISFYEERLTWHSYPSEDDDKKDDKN
#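 AlphaScreen: HP1-beta (50 nM) preformed 30 min with biotin-H3(1-18)K9me3 peptide (50 nM) in PBS pH 7.4, 0.01% Tween-20. Compound added for 30 min at RT, then streptavidin donor/nickel chelate acceptor beads (10 ug/mL) for 30 min.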
# L3MBTL1 block – L3MBTL1 (human) inhibition; AlphaScreen L3MBTL1–H3K9me1 peptide binding; Potency, µM (doses to about 57.1 µM), without a hit: at the top dose activity, negative = inhibition, actives largely listed as inhibitors; 0.66% of 230,000 active; also: potency is read from the fitted curve at half-maximal effect; % is scaled to controls: 0 for no effect and ±100 for the full control effect; nearly all actives have a fitted effect of over 60% in size
#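 Displacement of a biotinylated histone H3(1-15) peptide monomethylated at Lys9 (75 nM) from L3MBTL1 (50 nM) was measured by AlphaScreen after a 30 min room-temperature compound incubation; cefsulodin titration served as intraplate control.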
# Numbers without * were called inactive; ? = inconclusive; · = not tested or not shown; [ ] = dose if it differs, or a comment. Unless noted, calls follow the shape of the dose curve; as a rule, active = well fitted inhibition curve with a large enough effect; inconclusive = small, poorly fitted or top-dose-only effect; inactive = no such curve, though single readings can be large or run the other way.
SMILES,JMJD2E inh,JMJD2A Tudor inh,PI5P4Ka inh,BAZ2B block,HP1b chromo inh,L3MBTL1 block
Cc1noc(NS(=O)(=O)c2ccc(N/C=C\C(=O)c3cccc4ccccc34)cc2)c1C,-12%,?,?,50µM*,?,-7%
Cc1ccc(NCC(O)C(O)C(O)CO)c(N=Nc2ccccc2)c1C (centres undefined),-5%,?,-3,11µM*,?,·
COc1ccccc1C(=O)N1c2ccccc2C(C)(c2ccc(Cl)cc2)CC1(C)C (centres undefined),·,-20%,·,?,-4%,·
COc1ccc(C(=O)Nc2ccc(-c3nnn(CC(=O)N4CCN(C(=O)c5ccco5)CC4)n3)cc2)cc1,220%,-21%,6,79µM*,16%,3%
Cn1c(-c2sccc2OCc2ccccc2)n[nH]c1=S,?,3.2µM*,-10,56µM*,?,-1%
CC(=O)Nc1ccc(N=Nc2c(C)[nH]n(C(N)=S)c2=O)cc1,-4%,-27%,-5,-11%,8%,·
CC1(Oc2cccc(F)c2)CCN(Cc2ccc(-c3ccccc3)o2)C1 (centres undefined),·,·,12,·,·,·
C=CCNc1n[nH]c(=S)s1,·,·,0,·,·,·
CCNC(=S)NNC(=O)Nc1ccccc1,2%,32µM*,·,6%,?,·
COC(Cc1n[nH]c(=S)n1-c1ccc(Cl)cc1)OC,5%,14µM*,·,4%,17%,5%
CNc1ccc(Br)cc(C(=O)/C=C/c2ccc3c(c2)OCO3)c1=O,?,40µM*,?,40µM*,?,28µM*
Cc1ccc(C(=O)c2c(N)c(-c3nc(-c4ccc5c(c4)OCO5)cs3)c3ccccn23)cc1C,·,-10%,·,5%,17%,·
COc1ccccc1C(=O)NC1(C(F)(F)F)C(=O)Nc2c1c(=O)[nH]c(=O)n2-c1ccc(F)cc1 (centres undefined),·,-13%,·,-20%,35%,·
COc1cccc(Nc2c3c(nc4nncn24)CCC3)c1,·,-5%,·,-8%,51%,·
Nc1nc(Nc2cccc(F)c2)nc(NCCO)c1[N+](=O)[O-],0%,-20%,-63*,-14%,6%,3%
Cc1ccc(/C=N/n2c(-c3cccnc3)n[nH]c2=S)o1,?,5µM*,-4,?,40%,-19%
Cc1ccc2c(c1)-c1c(cnc3cc(-c4ccc(F)cc4)nn13)CO2,·,4%,·,1%,42%,·
O=C(Cn1ncc2c1-c1ccccc1OC2)N1CCc2ccccc21,-8%,-6%,-6,-1%,33%,-12%
CCc1ccc(NC(=O)CN2C(=O)C3CCCN3c3ccc(S(=O)(=O)N(CC)CC)cc32)cc1 (centres undefined),·,-25%,·,-23%,26%,·
C=C(C)CSc1nnc([C@@H]2CCCN2)o1,1%,50µM*,-1,50µM*,48%,·
CCOC(=O)C1CCCN(C2CC(=O)N(c3cccc(C(F)(F)F)c3)C2=O)C1 (centres undefined),-6%,56µM*,-10,-31%,46%,-11%
c1coc(-c2nn3c(-c4ccco4)nnc3s2)c1,-19%,?,-62*,?,20%,-29%
Cc1nc(-c2ccc(S(=O)(=O)NCc3ccc(N(C)C)cc3)cc2)co1,·,50µM*,·,40µM*,-8%[57 µM],·
COC(=O)[C@@]1(Cc2ccc(OC)cc2)[C@H]2c3cc(C(=O)N(C)C)[nH]c3C[C@H]2CN1C(=O)c1ccccc1,-3%,-30%,3,56µM*,13%,-2%
CCCOc1ccc(N/C=C/C(=O)c2ccc(OC)c(OC)c2)cc1,·,28µM*,8,-10%,14%,1%
SMILES,JMJD2E inh,JMJD2A Tudor inh,PI5P4Ka inh,BAZ2B block,HP1b chromo inh,L3MBTL1 block
CCN(CC)c1ccc(NS(=O)(=O)c2ccc(-c3cnc(C4CC4)o3)cc2)c(C)c1,·,18µM*,·,14µM*,?,·
CCc1ccccc1NC(=O)CSc1nc2c(oc3ccccc32)c(=O)n1C,·,-15%,·,-2%,21%,·
CC1(c2ccc3c(c2)OCCO3)NC(=O)N(CC(=O)c2ccc[nH]2)C1=O (centres undefined),·,-24%,-53*,?,45%,-25%
COc1ccc(-c2cc(=O)oc3cc(OCC(=O)Nc4ccccn4)ccc23)cc1,·,18µM*,?,-27%,19%,·
CC1=C(C(=O)OCC(Br)(Br)Br)C(c2ccc(Br)cc2)NC(=O)N1CCCC(=O)O (centres undefined),2%,·,·,-10%,·,9%
CC(C)[C@H]1CN=C2N(C[C@H](C)NC(=O)CCC3CCCCC3)[C@H](Cc3ccc(O)cc3)CN21,-7%,79µM*,?,-5%,0%,·
COc1ccc(C2c3cccn3CCN2S(=O)(=O)c2ccc([N+](=O)[O-])cc2)cc1 (centres undefined),·,-35%,·,?,-4%,·
Cc1ccc(S(=O)(=O)NC(=O)c2ccc(-c3ccc(C)c4ccccc34)o2)cc1,?,45µM*,?,?,-2%,-7%
COc1ccc(/C=N/NC(=O)c2ccc(O)cc2O)cc1CSc1ccccn1,?,?,-71*,56µM*,?,?
Cc1ccc(NC(=O)Cn2c(O)c(N=NC(=O)c3cc([N+](=O)[O-])ccc3O)c3ccccc32)cc1,0%,·,·,?,·,2%
Cc1ccc(S(=O)(=O)N2CCN(CC3CC4C=CC3C4)CC2)cc1 (centres undefined),·,0.79µM*,1,18µM*,28µM*,·
Cc1ccc(S(=O)(=O)CCC(=O)Nc2ccc(Br)cc2C)cc1,·,-13%,·,7%[57.1 µM],-14%,·
Cn1cccc1/C=C(/C#N)C(N)=S,0%,-24%,-12,?,-6%,-13%
Cc1ccc(CN2CCN(/N=C/c3ccc(C)s3)CC2)cc1,5%,?,0,40µM*,?,-23%
O=C(O)c1cc(N2CCCCC2)ccn1,·,1.6µM*,3,·,29%,·
Nc1nc(-c2ccc(Br)cc2)cs1,-8%,79µM*,7,50µM*,-13%,·
O=C(C1CC1)N1CCc2cc(Br)cc(S(=O)(=O)Nc3ccc(C(F)(F)F)cc3)c21,·,-15%,·,-17%,19%,·
Cc1cn2c(=O)cc(COC(=O)c3cccc(NC(=O)c4ccc(C(C)(C)C)cc4)c3)nc2s1,·,-14%,·,-2%,11%,·
Cc1ccccc1NC(=O)c1sc2nc3c(cc2c1N)CCCC3,·,5%,·,9%,46%,·
O=C(C1=C(O)C(=O)N(c2ncccn2)C1c1cccc(Cl)c1)c1ccco1 (centres undefined),?,-27%,·,?,28%,·
O=S1(=O)c2ccccc2N=NN1Cc1ccc(Cl)c(Cl)c1,-4%,·,·,79µM*,·,·
COc1ccc(OCC(=O)NCCNC(=O)c2cccnc2)cc1,·,-15%,-1,3%,-19%,·
Cc1[nH]c2ccccc2c1/C=C/c1nc2ccccc2c(=O)[nH]1,-13%,-3%,-63*,-32%,16%,·
COc1ccc(-c2nc(C(=O)Nc3cccc(C(C)=O)c3)nn2-c2ccccc2Cl)cc1,·,?,·,-9%,30%,·
O=C(CN1CCN(C2CCCCC2)CC1)NCCC1=CCCCC1,?,13µM*,·,50µM*,?,-1%
O=C1C(=O)C(c2ccccc2)C(=O)C1c1ccccc1 (centres undefined),·,-26%,-17,·,-23%,·
O=C(c1ccc(Oc2ccc([N+](=O)[O-])cc2)cc1)N1CCCCCC1,·,-17%,0,-33%,26%,·
COc1ccccc1-c1ccc(/C=C2\C=CC(=O)O2)o1,?,?,-27,50µM*,-27%,-17%
